Experimental data: PubChem BioAssay AID1460 (National Center for Advancing Translational Sciences (NCATS), 2008)
Values joined by “and” are separate entries in the source; they are usually repeats but may differ in a detail not shown here. Equal entries are not always repeated. Screen size: about 270,000 compounds; about 5,800 (2.1%) were called active. Where a call stands in place of a potency, no number is given. Not shown: some 16% with an inconclusive outcome. Calls come from the whole dose curve; as a rule, active = well fitted inhibition curve with a large enough effect; inconclusive = small, poorly fitted or top-dose-only effect; inactive = flat fitted curve, though single readings scatter. Only a selection was taken, and actives are over-represented in it overall.

Target: Microtubule-associated protein tau (Homo sapiens) (UniProt P10636)
Sequence (P10636 561-689 P618L limits assumed): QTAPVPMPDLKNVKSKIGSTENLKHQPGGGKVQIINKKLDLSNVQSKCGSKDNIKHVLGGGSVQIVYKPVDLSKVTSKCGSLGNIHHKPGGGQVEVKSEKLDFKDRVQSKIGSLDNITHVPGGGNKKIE
Test: qHTS for Inhibitors of Tau Fibril Formation, Thioflavin T Binding; note: nearly all actives have a fitted effect of over 55% in size
Details: recombinant tau K18 P301L (four-repeat tau fragment), heparin-induced fibrillization, ThT fluorescence; series mostly up to 57.4 µM
From the text: NIH Molecular Libraries Probe Production Network [MLPCN]
NIH Chemical Genomics Center [NCGC]
Assay Provider: Carlo Ballatore, University of Pennsylvania
The microtubule-associated protein tau is an abundant protein in the axons of neurons that stabilizes microtubules. With its ability to modulate microtubule dynamics, tau contributes directly or indirectly, to key structural and regulatory cellular functions. Particularly important is the influence tau exerts on axonal transport, which allows signaling molecules, trophic factors and other essential cellular constituents to travel along the axons. Under pathological conditions, tau becomes sequestered into insoluble aggregates called neurofibrillary tangles. This phenomenon is believed to have pathological consequences by promoting axonal transport deficits that ultimately lead to synaptic dysfunction and neuronal loss. To identify inhibitors of tau aggregation, a heparin-induced tau fibril formation assay was used that employed a recombinantly expressed fragment of tau, K18 (Q242-E372), bearing a P301L mutation (Gustke et al. 1994; Hong et al. 1998). This assay monitors tau fibrillization by Thioflavin T (ThT) fluorescence.
Gustke, N., B. Trinczek, et al. (1994). "Domains of tau protein and interactions with microtubules." Biochemistry 33(32): 9511-22.
Hong, M., V. Zhukareva, et al. (1998).
Li, W. and V. M. Lee (2006).
von Bergen, M., S. Barghorn, et al. (2001). "Mutations of tau protein in frontotemporal dementia promote aggregation of paired helical filaments by enhancing local beta-structure." J Biol Chem 276(51): 48165-74.
NCGC Assay Protocol Summary:
For screening, 2 uL/well human K18 P301L (15 uM unlabeled and 0.24 uM Alexa 594-labeled tau, final concentrations) in reagent buffer (100 mM sodium acetate pH 7) was dispensed into black solid 1536-well plates (Grenier) using a solenoid-based dispenser. Following transfer of 23 nL compound or DMSO vehicle by a pin tool, 2 uL/well heparin (20 uM final concentration) in reagent buffer was added and the plate centrifuged 15 s at 1000 RPM. Plates were incubated 6 hr at 37 C and then 1 uL/well ThT (30 uM final concentration) was added. After a 1 hr ambient incubation, the plates were read by an Envision (Perkin Elmer) to monitor ThT fluorescence (450/8 nm excitation and 510/23 nm emission).
Keywords: NIH Roadmap, MLPCN, MLI, MLSMR, NCGC, qHTS, tau, tauopathies, Alzheimer's disease, fibril, neurodegeneration, aggregation
Potency is the fitted concentration of half-maximal effect.

| Compound | Potency |
| --- | --- |
| CCCCC/C=C\C/C=C\C/C=C\C/C=C\CCCCCC(=O)NCCO | inactive |
| COC(=O)c1ccc2[se]c(CC3CCCCC3)c(I)c2c1 | inactive |
| C=CCN1CCC2(C)c3cc(O)ccc3CC1[C@@H]2C (stereo partly specified) | inactive |
| O=C1NC(=O)N(c2ccccc2)C(=O)/C1=C/c1ccc([N+](=O)[O-])s1 | 14.1 µM (active) |
| O=C(O)C1C2CCC(O2)C1C(=O)O (stereo unspecified) | inactive |
| CCOc1cccc(=NC2CCCCC2)c2c(C)[nH]c(C)c12 | 8.91 µM (active) |
| CCC(C)n1c(O)c(/C=N/Nc2nc3c(c(=O)n(C)c(=O)n3C)n2C)c(=O)[nH]c1=S (stereo unspecified) | 11.2 µM (active) |
| O=C(OCC1O[C@@H](OC(=O)c2cc(O)c(O)c(O)c2)[C@@H](OC(=O)c2cc(O)c(O)c(O)c2)[C@@H](OC(=O)c2cc(O)c(O)c(O)c2)[C@@H]1OC(=O)c1cc(O)c(O)c(O)c1)c1cc(O)c(O)c(O)c1 (stereo partly specified) | 11.2 µM (active) |
| CN1CCN(Cc2ccc(OC(F)(F)F)cc2)CC1 | inactive |
| CO[C@@H]1C[C@@H](C[C@H]2CC[C@H](C)[C@@H]([C@@H](C)C(=O)O)O2)O[C@]2(O[C@](C)([C@H]3CC[C@@](C)(C4OC([C@H]5O[C@@](O)(CO)[C@H](C)C[C@@H]5C)C[C@@H]4C)O3)C[C@H]2C)[C@@H]1C (stereo partly specified) | inactive |
| CC(=O)Oc1ccccc1C(=O)Nc1ncc([N+](=O)[O-])s1 | 11.2 µM (active) |
| Cc1cccc(N2C(=O)NC(=O)/C(=C\c3cnn(-c4ccccc4)c3)C2=O)c1 | inactive |
| CC(=O)c1c(O)c(C)c(O)c(Cc2c(O)c3c(c(C(=O)/C=C/c4ccccc4)c2O)OC(C)(C)C=C3)c1O | 15.8 µM (active) and 17.8 µM (active) and 12.6 µM (active) |
| c1cc2c(cc1CCNC1CCCCCC1)OCO2 | inactive |
| CCOCCc1c(O)[nH]c(=S)[nH]c1=O | inactive |
| COc1c(O)ccc2c1-c1c3c(cc4c1C(C2)N(C)CC4)OCO3 (stereo unspecified) | inactive |
| CCC(=NCCc1ccccc1)c1c(O)n(C2CCCCC2)c(=O)[nH]c1=O | inactive |
| COc1cccc(N2C(=O)NC(=O)/C(=C\c3ccc([N+](=O)[O-])s3)C2=O)c1 | 14.1 µM (active) |
| Cc1ccc(CN2CCCC(C(=O)c3ccc4c(c3)OCO4)C2)cc1C (stereo unspecified) | inactive |
| CN(C)[C@@H]1C(=O)C(C(N)=O)=C(O)[C@@]2(O)C(=O)C3=C(O)c4c(O)cccc4[C@@](C)(O)C3CC12 (stereo partly specified) | inactive |
| COc1ccc2[nH]cc(CCNCc3ccc(Br)cc3)c2c1 | inactive |

| Compound | Potency |
| --- | --- |
| CC/C(=N\NC(=O)c1ccccc1O)c1c(O)n(Cc2ccccc2)c(=O)[nH]c1=O | 22.4 µM (active) |
| Cc1cccc2c3c(ccc12)C1=C(C(=O)C3=O)C(C)CO1 (stereo unspecified) | 7.94 µM (active) |
| CC(C)Oc1cccc(C(=O)C2CCCN(C3CCOCC3)C2)c1 (stereo unspecified) | inactive |
| CN(C)c1nc(N(C)C)nc(N(C#N)CCCl)n1 | inactive |
| O=c1oc2ccccc2c(O)c1C(c1ccccc1O)c1c(O)c2ccccc2oc1=O | inactive |
| O=C(COc1ccc2ccccc2c1)N1CCN(Cc2ccncc2)CC1 | inactive |
| CC[N+](C)(CC)CCC[n+]1c(-c2ccccc2)c2cc(N)ccc2c2ccc(N)cc21 | 1.26 µM (active) |
| CN(C)CC1CCCCC1OC(=O)c1ccc(Cl)c(Cl)c1 (stereo unspecified) | inactive |
| COc1ccccc1-c1[se]c2ccccc2c1I | inactive |
| CCCCN1C2CCC1CC(OC(c1ccc(F)cc1)c1ccc(F)cc1)C2 (stereo unspecified) | inactive |
| N[C@@H](Cc1c[nH]c2ccccc12)c1nnc(SCc2c(F)cccc2Cl)o1 | inactive |
| Cc1ccc(Cn2c(C)c3cnn(CC(=O)N4CCC5(CC4)OCCO5)c(=O)c3c2C)cc1 | inactive |
| COC(=O)N(c1ccc(OC)cc1)P1(=S)OCCC(C)O1 (stereo unspecified) | 28.2 µM (active) |
| CCN(CC)CCOC(=O)c1cc2cc(COC)ccc2o1 | inactive |
| COc1ccccc1N=C1SCCCN1C | inactive |
| CCCCCCCCCCCCn1ccc(=N)cc1 | inactive |
| CC1=CC(=O)C2=C(C)C[C@H](O)[C@H]3[C@H](C)C(=O)O[C@@H]3C12 (stereo partly specified) | inactive |
| CC[C@]1(O)C(=O)OCc2c1cc1n(c2=O)Cc2cc3ccccc3nc2-1 | inactive |
| NCCc1c[nH]c2ccc(O)cc12 | inactive |
| c1ccc2sc(SNC3CCCCC3)nc2c1 | inactive |
| O=C(NC(c1ccc(Cl)cc1)P(=O)(Oc1ccccc1)Oc1ccccc1)OCc1ccccc1 (stereo unspecified) | inactive |

| Compound | Potency |
| --- | --- |
| CN1C2CC3CC1C(O3)C2O (stereo unspecified) | inactive |
| CCCCC/C=C\C/C=C\C/C=C\C=C\[C@H](CCCC(=O)O)OO | inactive |
| CC1(C)Cc2c(C#N)c(N3CCNCC3)nc(-c3ccco3)c2CS1 | inactive |
| Cc1ccc2c(c1)=C/C(=C\c1c(O)[nH]c(=O)[nH]c1=O)C(=O)N=2 | inactive |
| CCC(=NCc1ccco1)c1c(O)n(Cc2ccccc2)c(=O)[nH]c1=O | inactive |
| O=C1NC(=O)C(CCc2ccccn2)(Cc2cccc(Cl)c2Cl)C(=O)N1c1ccc(Br)cc1 (stereo unspecified) | inactive |
| COc1ccccc1N=Nc1c(O)[nH]c(=S)[nH]c1=O | 12.6 µM (active) |
| O=C(OCCN1CCOCC1)C1(c2ccccc2)CCCC1 | inactive |
| Cc1nc2ccccn2c1P(=S)(N1CCCCC1)N1CCCCC1 | inactive |
| Cc1ncsc1CCCl | inactive |
| CC(=O)c1c(O)c(C)c(O)c(Cc2c(O)c3c(c(C(=O)/C=C\c4ccccc4)c2O)OC(C)(C)C=C3)c1O | 15.8 µM (active) |
| CCCN(C/C=C/I)C1CCc2ccc(O)cc2C1 (stereo unspecified) | inactive |
| CC[C@@H]1CN2CC[C@@H]1C[C@H]2[C@H](O)c1ccnc2ccc(OC)cc12 | inactive |
| CCOC(=O)C1(CCc2ccccc2)CCN(Cc2ccco2)CC1 | inactive |
| CN1[C@@H]2CC[C@H]1CC(OC(=O)c1cc(Cl)cc(Cl)c1)C2 (stereo partly specified) | inactive |
| N#CC(C#N)=Cc1cc(O)c(O)c([N+](=O)[O-])c1 | 10 µM (active) and 17.8 µM (active) |
| CCCCCCCCc1[se]c2ccccc2c1Br | inactive |
| C[N+]1(C)CCOC(O)(c2ccc(-c3ccc(C4(O)C[N+](C)(C)CCO4)cc3)cc2)C1 (stereo unspecified) | inactive |
| COC1CC(OC2CC[C@@]3(C=O)C4CC[C@]5(C)C(C6=CC(=O)OC6)CC[C@@]5(O)C4CC[C@]3(O)C2)OC(C)C1O (stereo partly specified) | inactive |
